Laboratory results taken from PubChem BioAssay AID1259343 (VanderVen Lab, College of Veterinary Medicine, Cornell …, 2017).
Among all 6,200 compounds or so, about 2,900 (47%) were called active. So high a share suggests a set chosen from earlier hits. This is one part of the list. Unmarked numbers belong to inactive results. No stated cut-off is given here; in the data, active means inhibition above about 50%; inactive means the rest.

Assay: Mycobacterium tuberculosis growth inhibition, primary screen (AID 1259343)
Conditions: inhibition: at 10 µM, active compounds read high; outcome: 10 uM

SMILES | inhibition
Cc1nc(COC(=O)c2cc3ccccc3cc2O)oc1C | 54.9% (active)
CCCCc1ccc(NC2=NC(C)(C)CS2)cc1 | 89.8% (active)
Cc1cccc(NC(=O)c2cc(Oc3ccc([N+](=O)[O-])cc3F)n(C)n2)c1 | 35.6%
O=C(O)c1ccc(COc2cccc(Cl)c2)s1 | 81.8% (active)
CC(C)c1cccc(Nc2nnc(C(O)c3ccccc3)s2)c1 (stereo not drawn) | 68.4% (active)
Nc1ncc(Br)cc1S(=O)(=O)N1CCCCC1 | 77.9% (active)
Cc1ccc(/C=C2\CNC/C(=C\c3ccc(C)cc3)C2=O)cc1 | 27.8%
O=C1NC(C2=Cc3cc(Cl)ccc3OC2)Nc2ccccc21 (stereo not drawn) | 0.99%
O=C(c1cc2cc(F)ccc2[nH]1)N1CCCC(CO)(Cc2cccc(Cl)c2)C1 (stereo not drawn) | 68.2% (active)
CCc1cc(=O)[nH]c(-n2nc(C)cc2NC(=O)/C=C/c2ccc3c(c2)OCO3)n1 | 100% (active)
O=C(Cc1ccccc1Cl)NCc1cc(F)cc(F)c1 | 24%
OC(CN1CCOCC1)Cn1c2ccc(Br)cc2c2cc(Br)ccc21 (stereo not drawn) | 86.8% (active)
N[C@H]1CN[C@H](C(=O)N2CC(N3CCCCC3)C2)C1 | -19.7%
CCOc1ccccc1C(=O)Oc1ccc2ccc(O)cc2c1 | 40.6%
C(=Cc1nc2c(ccc3ccccc32)s1)c1ccc2c(c1)OCCO2 | 36.3%
O=S(=O)(Nc1ccc(F)cc1)c1cc(Br)ccc1Br | 33.5%
Cc1sc2ncnc(NC3CCCCC3C)c2c1C (stereo not drawn) | 84.5% (active)
c1csc(-c2nc(CSc3ncnc4sccc34)co2)c1 | 24.4%
Cc1cnc(C(=O)NCc2ccc3c(c2)OCO3)cn1 | 63.5% (active)
CCOc1ccc2c(c1)C=C(C(=O)NCc1ccco1)CO2 | -9.65%
Cc1ccc(CS(=O)(=O)Cc2csc(CCC(C)C)n2)cc1 | 96% (active)

SMILES | inhibition
CC(C)N1CCc2c(sc(NC(=O)C3CC3)c2-c2nc3ccccc3s2)C1 | 0.31%
O=C1CC(NC(=O)C(F)(F)F)=NN1c1ccccc1 | 70.9% (active)
CC(C)=CCC1=C(O)c2ccccc2C(=O)C1=O | 101% (active)
C=CCNc1nc(-c2cc(F)ccc2F)cs1 | 45.9%
CC(=O)c1cc(CN2CCC(C(=O)Nc3cccc(-c4cccc(F)c4)c3)CC2)cs1 | 91.3% (active)
O=S(=O)(Nc1ccc(Br)cc1)c1ccc(Cl)s1 | 95.3% (active)
O=c1c(-c2ccc3c(c2)OCCO3)c(C(F)(F)F)oc2cc(O)ccc12 | 104% (active)
N#Cc1c(F)cccc1NCCNc1nc2ccccc2o1 | -5.14%
CN(Cc1cccc(F)c1)C(=O)c1ccc(NC(=O)C2CC2)s1 | -11.3%
CN(N=Cc1ccc([N+](=O)[O-])o1)c1ccccc1 | -45.3%
Cc1cc(O)c(S(=O)(=O)c2cc(Cl)c(Cl)cc2Cl)c(=O)[nH]1 | 60.9% (active)
Cc1ccc(OCc2cc(C(=O)NC(C)c3nc(-c4ccccc4)no3)no2)cc1C (stereo not drawn) | 23%
CC(NC(=O)NCCc1ccc(F)cc1)c1ccccc1Br (stereo not drawn) | 31.6%
CC1CC(=O)NN1C(=O)/C=C/c1cn(-c2ccccc2)nc1-c1ccccc1 (stereo not drawn) | 38.7%
c1ccc2sc(CSc3nc4ccccc4s3)nc2c1 | 95.9% (active)
CC(Sc1ncnc2c1nnn2-c1ccc(F)cc1)c1ccccc1 (stereo not drawn) | 82.1% (active)
Cc1ccc2nc(-c3cccc(N)c3C)oc2c1 | 42.1%
O=S(=O)(NCCCCOc1ccc(Cl)cc1)c1cccc(F)c1 | 88.5% (active)
CC(=NNc1ccnc2cc(Cl)ccc12)c1ccc(C)o1 | 2.38%
COc1ccc2c(Cl)c(C(=O)n3cnc4ccccc43)sc2c1 | 94.7% (active)
O=C(Nc1ccc(-c2ccco2)cc1)C1CCCN(C(=O)CCc2cnccn2)C1 (stereo not drawn) | -19.9%

SMILES | inhibition
O=C(NNc1cccc(Cl)c1)[C@@H]1CCCN1c1nccc(Nc2ccccc2)n1 | 91.9% (active)
O=c1c(C2OCC3(CO2)CC2C=CC3C2)coc2ccccc12 (stereo not drawn) | 35.6%
COc1ccc(-c2c(C)noc2-c2ccc(OC)cc2O)cc1 | 16.2%
COc1ccccc1C(=O)Nc1ccc2c(c1)CN(Cc1c[nH]c3ccccc13)CC2 | 45.8%
CC(C)c1csc(CN2CCC(C(=O)Nc3cccc(-c4ccco4)c3)CC2)n1 | inactive
CC(NC(=O)NC(=O)N(C1CCCCC1)S(C)(=O)=O)C1CC2CCC1C2 (stereo not drawn) | 79.8% (active)
O=S(=O)(N1CCN(c2ccccc2)CC1)C(F)(F)C(F)(F)C(F)(F)C(F)(F)F | 21.4%
COc1ccc(CCCc2n[nH]c(=S)o2)cc1 | 99.7% (active)
O=C(COc1ccc(F)cc1)NCc1csc(Br)c1 | -34.9%
COc1ccc(S(=O)(=O)Oc2cccc(CNCc3ccc(F)cc3)c2)cc1 | 30.6%
CC(NC(=O)C1Cc2ccccc2O1)c1ccc(Cl)s1 (stereo not drawn) | 4.06%
COc1cccc(Nc2nccc3c2cc(-c2ccc(N(C)C)cc2)n3C)c1 | 81.2% (active)
C(=C\c1ccccc1)/CNc1ccc2c(c1)OCCO2 | -42.5%
O=C(O)COc1c(I)cc(Cl)c2cccnc12 | 94.3% (active)
O=C(NCCc1ccc(F)cc1)c1ccc(-c2ccc3c(c2)OCO3)s1 | 66.8% (active)
CN(C)C(CNc1ccc(S(C)(=O)=O)cc1[N+](=O)[O-])c1ccco1 (stereo not drawn) | -2.26%
CCC(=O)NC(=S)Nc1ccc(C(=O)NC(C)(C)C)cc1 | 37.3%
S=C(SC1OCCOC1SC(=S)N1CCOCC1)N1CCOCC1 (stereo not drawn) | 99.8% (active)
CCNCC#CCOc1ccc(C)c(C)c1 | -6.66%
S=c1[nH]cc(-c2ccc(Cl)cc2)o1 | -9.85%
Cc1cc(NC(=O)C(C)(C)Oc2ccc(Cl)cc2)n(-c2nc(C)c(C)c(=O)[nH]2)n1 | 100% (active)
